Screening data from PubChem.
A selection: hits, their analogues and other compounds. The true share with any hit is near 11%.
PNC assembly inh = perinucleolar compartment assembly inhibition | PC3M PTB-GFP, PNC prevalence imaging, 16 h; active compounds read low | activity change (PNC), negative = inhibition, % at 10 µM | 140,000 tested, 3.1% active | AID 2417;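 active = readout at or below -70, meaning at least 70% loss of cells showing the perinucleolar compartment, a nuclear body marking cancer cells; inconclusive = readout between -30 and a set limit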
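PC3M cells stably expressing PTB-GFP, 750–1000 cells/well, treated 16 h at 37 °C with compound (23 nl of library stock), in duplicate. After paraformaldehyde fixation and Hoechst stain, imaged at 20x; PNC prevalence scored by image analysis.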
ALDH1A1 inh = ALDH1A1 (human) enzyme inhibition; P00352; Purified ALDH1A1, NADH fluorescence, propionaldehyde substrate; Potency, µM (top dose mostly 75.3 µM), most hits filed as inhibitors; 220,000 tested, 7.3% active
HTT cytoprotect = protects HTT-Q103 PC12 cells, measured by ATP. PC12 HTT-Q103 induced, cytoprotection, ATP luminescence, 40 h. Potency, µM (series often up to 56.4 µM), hits mostly activators. 230,000 tested, 0.14% active. AID 1471; active = well fitted curve in the direction sought with a large enough effect; inconclusive = small, poorly fitted or top-dose-only effect, or another doubt; inactive = no such curve, though single readings can be large; an effect the other way counts as inactive or inconclusive; also: nearly all actives have a fitted effect of over 45% in size
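Compounds were screened for protection of PC12 cells against cell death after tebufenozide induction (100 nM final) of mutant Huntingtin exon 1 (Q103) fused to GFP.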
GoLoco inh red = RGS12 GoLoco-Gai1 interaction inhibition; P63096; Gai1:RGS12 GoLoco peptide FP, rhodamine, 10 min; Potency, µM (titrated, usually from 61.6 µM), usual class: inhibitors; 230,000 tested, 0.44% active; AID 880; active = well fitted inhibition curve with a large enough effect, not every such curve was filed as active; inactive = no such curve, though single readings can be large or run the other way; also: nearly all actives have a fitted effect of over 30% in size
Target sequence (P63096 whole entry, looked up): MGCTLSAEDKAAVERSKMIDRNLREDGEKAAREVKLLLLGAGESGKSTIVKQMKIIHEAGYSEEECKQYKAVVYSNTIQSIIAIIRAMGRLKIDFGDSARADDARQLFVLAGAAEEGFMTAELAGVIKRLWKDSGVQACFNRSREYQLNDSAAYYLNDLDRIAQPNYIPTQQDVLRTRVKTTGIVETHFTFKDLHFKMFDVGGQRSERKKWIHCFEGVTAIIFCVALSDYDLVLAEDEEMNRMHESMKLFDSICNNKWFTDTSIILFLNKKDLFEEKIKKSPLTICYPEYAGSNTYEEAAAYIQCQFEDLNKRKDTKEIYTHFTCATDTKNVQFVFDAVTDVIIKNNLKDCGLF
HTT aggregate = inhibitors of mutant huntingtin aggregate formation in PC12 cells. PC12 HttQ103-GFP aggregates, Acumen cytometry, 40 h. Potency, µM (highest dose often 46.1 µM), most hits filed as inhibitors. 220,000 tested, 1.1% active; active = well fitted curve in the direction sought with a large enough effect; inconclusive = small, poorly fitted or top-dose-only effect, or another doubt; inactive = no such curve, though single readings can be large; an effect the other way counts as inactive or inconclusive; also: nearly all actives have a fitted effect of over 60% in size
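Quantitative HTS on tebufenozide-induced (100 nM) PC12 cells stably expressing polyQ103 Huntingtin exon 1–GFP. Reduction of bright GFP aggregates, detected by laser scanning cytometry after lysis, identified actives across the titration.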
HPGD block = blocks human HPGD enzyme activity; AID 894; Potency, µM, actives largely listed as inhibitors; 150,000 tested, 4.3% active; purified HPGD, NADH fluorescence kinetic, PGE2 substrate
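20 nM HPGD preincubated 15 min at room temperature with compound in 50 mM Tris-HCl pH 8, 0.01% Tween 20. Started with 1 mM NAD+ and 30 uM prostaglandin E2; NADH fluorescence (360/450 nm) read 5 times over 30-s intervals, last minus first.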
Of the large screens only hits and unclear results are named; the others gave an inactive call. Unless noted, calls follow the shape of the dose curve; as a rule, active = well fitted inhibition curve with a large enough effect (not every such curve was filed as active); inconclusive = small, poorly fitted or top-dose-only effect, or another doubt; inactive = no such curve, though single readings can be large or run the other way.

Nc1n[nH]c(=S)n1/N=C1/C(=O)Nc2ccccc21	ALDH1A1 inh 7.94µM (no result: PNC assembly inh, HTT cytoprotect, HPGD block)
COc1ccc(CSc2n[nH]c(C)n2)cc1[N+](=O)[O-]	ALDH1A1 inh 10µM
Clc1cccc(NCc2nnc(SCc3ccc(Cl)cc3Cl)o2)c1	PNC assembly inh -119, HTT aggregate inconclusive
COc1ccccc1C(=O)NCC(=O)N/N=C/c1cccc(Cl)c1	none (no result: PNC assembly inh, HPGD block)
COC(=O)c1ccc(C(NC(=O)OCc2ccccc2)/C(C)=C/[C@@H](C)C(=O)NCc2nc3ccccc3s2)cc1 (stereo not given in full)	none (no result: PNC assembly inh, HTT aggregate)
On1nnc2ccc3ccccc3c21	none (no result: HTT cytoprotect)
COc1ccc(Cc2nnc(NC(=O)c3c(-c4ccccc4)noc3C)s2)cc1OC	ALDH1A1 inh 32µM
COCCNc1nc(-c2ccccc2OC)nc2ccccc12	ALDH1A1 inh inconclusive (no result: PNC assembly inh, HTT aggregate, HPGD block)
c1ccc(Nc2nc(-c3ccc4c(c3)OCO4)nc3ccccc23)cc1	ALDH1A1 inh inconclusive (no result: PNC assembly inh, HTT aggregate, HPGD block)
CCC(C)NC(=O)CNC(=S)N(Cc1ccccc1F)C1CCCCC1 (stereo not given)	ALDH1A1 inh 10µM (no result: PNC assembly inh, HPGD block)
CCOc1ccccc1OCCC(=O)OCC(=O)c1ccc[nH]1	none (no result: PNC assembly inh, HPGD block)
Cc1ccccc1C(=O)NNC(=S)NC(=O)c1cccnc1	ALDH1A1 inh 25.1µM
Cc1ccc(/C=C2\SC(=S)N(/N=C/c3cc([N+](=O)[O-])ccc3O)C2=O)o1	ALDH1A1 inh 7.1µM (no result: PNC assembly inh, HPGD block)
CCN(CC)CCn1c(-c2ccccc2)nc2c(NCCOC)nc(C)nc21	ALDH1A1 inh inconclusive, HPGD block inconclusive (no result: PNC assembly inh, HTT aggregate)
COc1cc(C2CC(=O)N(CC(=O)NCc3ccco3)c3ccccc3S2)cc(OC)c1OC (stereo not given)	ALDH1A1 inh inconclusive
CSC1=Nc2sc3c(c2C2=NCCN12)CCCC3	ALDH1A1 inh 14.1µM (no result: GoLoco inh red, HPGD block)
CC(=O)Nc1ccc(S(=O)(=O)Nc2nc3ccccc3nc2N2CCc3ccccc3C2)cc1	ALDH1A1 inh 11µM
O=C(O)COc1ccc(Oc2ccccc2)cc1	PNC assembly inh inconclusive
C=CCn1c(SCC(=O)c2ccc(F)cc2)nnc1-c1ccc2c(c1)OCO2	none (no result: PNC assembly inh, HPGD block)
O=C1Nc2ccccc2N(O)N1c1ccc(S(=O)(=O)N2CCCCCC2)cc1	PNC assembly inh -82
Cn1ncc([N+](=O)[O-])c1C(=O)Nc1ccc(C2CCCCC2)cc1	none (no result: PNC assembly inh, HPGD block)
COc1ccc(CNC(=O)C(c2ccncc2)N(C(=O)Cc2cccs2)c2ccccc2C)cc1 (stereo not given)	PNC assembly inh inconclusive, ALDH1A1 inh inconclusive
CCN(CC)c1ccc(S(=O)(=O)N2CCOCC2)cc1NC(=O)CN1CCc2ccccc2C1	ALDH1A1 inh inconclusive (no result: PNC assembly inh, HPGD block)
Nc1ccc(N2CCCCCC2)cc1	PNC assembly inh inconclusive, ALDH1A1 inh 7.9µM, HTT aggregate inconclusive
Cc1sc(NC(=O)/C=C/C(=O)O)c(C(N)=O)c1-c1ccc(C(C)(C)C)cc1	ALDH1A1 inh 12.6µM, HPGD block 25.1µM
COc1ccc(CCNC(=O)COC(=O)C23CC4CC(CC(Br)(C4)C2)C3)cc1	none (no result: HTT cytoprotect)
COc1ccc(CNC(=O)C(c2ccco2)N(Cc2ccccc2)C(=O)Cc2cccs2)cc1 (stereo not given)	ALDH1A1 inh 13µM, HTT aggregate inconclusive
Cc1ccccc1NC(=O)CCC(=O)OCC(=O)c1cccc([N+](=O)[O-])c1	none (no result: PNC assembly inh, HPGD block)
COc1ccc(C2CC(=O)Oc3cc(C)c(Cl)cc32)cc1 (stereo not given)	none (no result: PNC assembly inh, HTT aggregate)
C=CC[C@@H]1C=C[C@H](O/N=C(\C)CCN2CCc3nc(-c4ccccc4)c(-c4ccccc4)cc3C2)[C@H](CO)O1	none (no result: PNC assembly inh, GoLoco inh red, HTT aggregate, HPGD block)
Cc1cccc(-c2nnc3n2N=C(c2ccc(Br)cc2)CS3)c1	none
CC(C)NCC#CCOc1ccc(Cl)cc1	ALDH1A1 inh 2.4µM (no result: PNC assembly inh, HPGD block)
CCOc1ccccc1C(=O)NC(C)c1ccc2c(c1)OCO2 (stereo not given)	PNC assembly inh -102.7, HPGD block inconclusive
COc1ccccc1Nc1nnc(SCC2CCCCO2)s1 (stereo not given)	ALDH1A1 inh 31.6µM, HTT aggregate inconclusive (no result: PNC assembly inh, HPGD block)
